Results as given in PubChem BioAssay.
Activity calls are given as the source filed them.

Experiments:
Lefty1 = Lefty1 protein binding to printed compounds – biochemical, small-molecule microarray, 635/667 nm fluorescence, primary screen (AID 1139); conditions: fluorescence 635/667, higher = more signal
[1] = tested on: wheat germ agglutinin (Triticum aestivum), Alexa647-labelled; test: Alexa647-WGA lectin binding to printed small molecules – biochemical, small-molecule microarray, 635/667 nm fluorescence, artefact control for SMM control-protein annotation, profiling panel (AID 1140); conditions: WGA-A647 binding, 635 nm fluorescence, higher = more signal;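 note: score merges 667 nm feature emission with signal to noise over triplicate slides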
[2] = target: Luciferin 4-monooxygenase (Photinus pyralis) (UniProt P08659); test: inhibition of purified Photinus pyralis luciferase – biochemical, luminescence, purified enzyme, 2006 set, primary screen (AID 1141); conditions: purified firefly luciferase, SteadyGlo luminescence, 30 min; higher = more signal, called active from +8 up or from −8 down;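 note: cell-free assay with purified firefly luciferase at 100 ng per well in PBS; test concentration not given here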
[3] = tested on: Wnt5a (protein binding on small-molecule microarray); test: small molecules binding Wnt5a protein – biophysical, small-molecule microarray, 635/667 nm fluorescence, primary screen (AID 1142); conditions: 635 nm fluorescence, higher = more signal;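 note: fluorescence read at 667 nm with signal to noise per printed feature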
[4] = ATP-based viability of Huh7 replicon cells – cell-based, CellTiter-Glo luminescence, basal, 48 h, cytotoxicity control for HCV replication inhibitor project, primary screen (AID 1143); conditions: higher = more signal, called active from +8 up or from −8 down;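 note: Huh7 hepatoma cells carrying a hepatitis C replication reporter with no stimulus; test concentration not given here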
[5] = basal CRE-LacZ reporter activity in PC12 – cell-based, unstimulated, primary screen (AID 1145); conditions: no forskolin, luminescence, 4.5 h, higher = more signal, called active from +8 up or from −8 down
[6] = forskolin-driven CRE-LacZ activity in PC12 – cell-based, CRE-LacZ reporter, forskolin-stimulated, primary screen (AID 1146); conditions: luminescence, 4.5 h, higher = more signal, called active from +8 up or from −8 down;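 note: PC12 cells with 6xCRE LacZ reporter stimulated by forskolin 10 µM; beta-galactosidase reporter signal reflecting CREB driven transcription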
[7] = target: Streptavidin (Streptomyces avidinii) (UniProt P22629); test: compounds binding control protein streptavidin – biophysical, small-molecule microarray, 635/667 nm fluorescence, artefact control for SMM compound annotation, primary screen (AID 1147); conditions: higher = more signal;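 note: signal reflects streptavidin binding to arrayed compounds as a control protein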
[8] = probe aInhba binding on compound microarray – biochemical, small-molecule microarray, 635/667 nm fluorescence, primary screen (AID 1148); conditions: higher = more signal;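 note: score merges 667nm spot fluorescence with signal-to-noise for antibody binding to printed compounds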
Torsin-1A (Homo sapiens) [9] = target: Torsin-1A (Homo sapiens) (UniProt O14656); test: TOR1A wild-type binding on microarray – cell lysate, small-molecule microarray, lysate, 635/667 nm, primary screen (AID 1149); conditions: COS7 hTOR1A-WT lysate, 635 nm fluorescence, higher = more signal
Torsin-1A (Homo sapiens) [10] = target: Torsin-1A (Homo sapiens) (UniProt O14656); test: torsin A mutant lysate binding on microarrays – cell lysate, small-molecule microarray, COS7 lysate, 635/667 nm fluorescence, primary screen (AID 1150); conditions: COS7 hTOR1A mutant lysate, 635 nm fluorescence, higher = more signal;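 note: score pools 667 nm emission and signal to noise measuring lysate protein binding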
[11] = tested on: Sonic hedgehog protein (Shh); test: Sonic hedgehog microarray binding compounds – biochemical, small-molecule microarray, 635/667 nm fluorescence, primary screen (AID 1151); conditions: 635 nm fluorescence, higher = more signal;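 note: Shh protein binding to compounds spotted on small-molecule microarray slides; score combines spot fluorescence intensity with signal-to-noise across triplicate slides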
[12] = optical density shifts of acrAB sulA E. coli – strain DRC41, OD650, 48 h, E. coli filamentation inducer project, primary screen (AID 1152); conditions: higher = more signal, called active from +8 up or from −8 down;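 note: E. coli MC1000 strain DRC41 lacking acrAB efflux pump and sulA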
[13] = probe aLefty1 binding on compound microarray – biochemical, small-molecule microarray, 635/667 nm fluorescence, primary screen (AID 1153); conditions: higher = more signal;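 note: score merges spot fluorescence with signal-to-noise ratio from the scanned slide images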
[14] = plasmodial surface anion channel blockers, osmotic lysis – cell-based, P. falciparum Indochina, OD700, 1 h, primary screen (AID 1154); conditions: P. falciparum Indochina infected RBC osmotic lysis, higher = more signal, called active from +8 up or from −8 down
[15] = plasmodial surface anion channel blockers, osmotic lysis – cell-based, P. falciparum Indochina, OD700, 2 h, primary screen (AID 1155);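 note: lysis reports solute entry through the parasite surface anion channel PSAC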; conditions: P. falciparum Indochina infected erythrocytes, higher = more signal, called active from +8 up or from −8 down
[16] = changes in parasitized red cell lysis, either direction – P. falciparum Indochina, OD700, 3 h, PSAC antagonist project, primary screen (AID 1156); conditions: P. falciparum-infected erythrocytes, osmotic lysis, higher = more signal, called active from +8 up or from −8 down
[17] = plasmodial surface anion channel blockers, osmotic lysis – cell-based, P. falciparum Indochina, OD700, 18 h, primary screen (AID 1157); conditions: P. falciparum Indochina infected erythrocytes, osmotic lysis OD700, 18 h; higher = more signal, called active from +8 up or from −8 down
[18] = S6 kinase pathway phospho-S6 level changes – cell-based, A549, cytoblot, luminescence, serum-stimulated, primary screen (AID 1158); conditions: 5 h, higher = more signal;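 note: serum-stimulated A549 lung adenocarcinoma cells; signal is phosphorylated S6 detected by cytoblot immunostaining with HRP secondary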
[19] = target: NADPH oxidase 2 (Homo sapiens) (UniProt P04839); test: compounds shifting NOX2 Amplex Red fluorescence – cell-based, HEK293-NOX2, PMA-stimulated, NOX inhibitor project, primary screen (AID 1159); conditions: 45 min, higher = more signal, called active from +8 up or from −8 down; note: test concentration not given here
NADPH oxidase 2 (Homo sapiens), sequence (P04839 whole entry, looked up): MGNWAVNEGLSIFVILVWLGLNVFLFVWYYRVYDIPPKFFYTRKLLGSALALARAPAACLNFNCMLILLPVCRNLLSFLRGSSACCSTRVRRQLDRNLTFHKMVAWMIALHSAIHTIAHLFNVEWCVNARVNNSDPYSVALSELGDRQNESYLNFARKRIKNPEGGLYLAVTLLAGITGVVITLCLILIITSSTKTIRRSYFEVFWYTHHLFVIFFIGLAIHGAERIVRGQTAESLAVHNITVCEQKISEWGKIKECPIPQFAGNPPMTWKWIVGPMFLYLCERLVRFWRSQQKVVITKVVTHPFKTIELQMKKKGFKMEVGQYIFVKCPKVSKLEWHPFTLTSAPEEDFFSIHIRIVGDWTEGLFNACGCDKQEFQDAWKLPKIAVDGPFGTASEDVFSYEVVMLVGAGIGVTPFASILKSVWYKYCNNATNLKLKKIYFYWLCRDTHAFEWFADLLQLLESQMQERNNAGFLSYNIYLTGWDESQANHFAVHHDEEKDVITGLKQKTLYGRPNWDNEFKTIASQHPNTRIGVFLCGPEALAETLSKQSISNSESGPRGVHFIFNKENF

Torsin-1A (Homo sapiens), sequence (O14656 whole entry, looked up): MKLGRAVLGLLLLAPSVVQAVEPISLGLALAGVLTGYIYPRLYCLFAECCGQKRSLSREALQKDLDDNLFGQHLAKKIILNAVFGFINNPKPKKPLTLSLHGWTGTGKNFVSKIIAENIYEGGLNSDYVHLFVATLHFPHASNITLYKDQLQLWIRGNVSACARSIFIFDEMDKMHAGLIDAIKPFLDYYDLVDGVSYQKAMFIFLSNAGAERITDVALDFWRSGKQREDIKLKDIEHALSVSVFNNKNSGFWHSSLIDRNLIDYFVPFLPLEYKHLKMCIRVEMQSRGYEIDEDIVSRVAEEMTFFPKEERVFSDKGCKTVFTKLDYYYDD
Luciferin 4-monooxygenase (Photinus pyralis), sequence (P08659 whole entry, looked up): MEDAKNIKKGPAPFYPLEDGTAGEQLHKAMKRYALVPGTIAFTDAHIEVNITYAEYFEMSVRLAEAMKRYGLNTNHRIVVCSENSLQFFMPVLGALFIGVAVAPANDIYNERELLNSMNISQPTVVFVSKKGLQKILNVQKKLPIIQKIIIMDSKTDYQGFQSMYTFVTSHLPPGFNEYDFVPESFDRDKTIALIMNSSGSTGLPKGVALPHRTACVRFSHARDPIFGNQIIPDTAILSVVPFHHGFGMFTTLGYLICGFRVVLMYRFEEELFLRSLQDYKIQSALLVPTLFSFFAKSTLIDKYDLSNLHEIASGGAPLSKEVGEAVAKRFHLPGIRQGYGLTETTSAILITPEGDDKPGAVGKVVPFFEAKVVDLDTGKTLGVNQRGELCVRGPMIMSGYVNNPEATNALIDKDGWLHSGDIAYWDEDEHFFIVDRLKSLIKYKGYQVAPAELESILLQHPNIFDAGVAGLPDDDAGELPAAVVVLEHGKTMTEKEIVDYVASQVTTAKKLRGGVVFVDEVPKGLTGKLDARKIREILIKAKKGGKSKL
Streptavidin (Streptomyces avidinii), sequence (P22629 whole entry, looked up): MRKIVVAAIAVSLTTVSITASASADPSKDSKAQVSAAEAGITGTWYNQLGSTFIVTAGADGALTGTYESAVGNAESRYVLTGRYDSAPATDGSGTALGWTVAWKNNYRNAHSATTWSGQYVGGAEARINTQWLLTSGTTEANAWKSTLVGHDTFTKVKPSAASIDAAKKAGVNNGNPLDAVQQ

Structure (SMILES)	composite z-score (Lefty1)	composite z-score [1]	z-score [2]	composite z-score [3]	z-score [4]	z-score [5]	z-score [6]	composite z-score [7]	composite z-score [8]	composite z-score (Torsin-1A (Homo sapiens) [9])	composite z-score (Torsin-1A (Homo sapiens) [10])	composite z-score [11]	z-score [12]	composite z-score [13]	z-score [14]	z-score [15]	z-score [16]	z-score [17]	z-score [18]	z-score [19]
O=C1O[C@@H](c2ccccc2)[C@@H](c2ccccc2)N2[C@@H](c3ccc(OCCO)cc3)[C@]3(C(=O)Nc4ccc(C#CC5(O)CCCCCC5)cc43)[C@@H](C(=O)NC[C@H](O)c3ccccc3)[C@H]12	0.783	1.09	-1.77 (inactive)	0.432	-3.51 (inactive)	0.0776 (inactive)	-1.71 (inactive)	0.866	0.0827	1.2	0.711	0.855	2.35 (inactive)	0.339	1.21 (inactive)	0.484 (inactive)	-0.206 (inactive)	-0.863 (inactive)	1.13	1.37 (inactive)
CC(C)NC(=O)[C@@H]1c2ccccc2C(=O)N(Cc2cc(F)cc(C(F)(F)F)c2)[C@H]1c1ccc(CO)cc1	-1.89	-1.21	-0.758 (inactive)	-0.0581	0.142 (inactive)	-0.529 (inactive)	-1.08 (inactive)	-0.95	-0.329	-0.479	-0.0988	-0.72	1.39 (inactive)	-0.113	2.06 (inactive)	0.391 (inactive)	1.47 (inactive)	0.178 (inactive)	0.161	0.146 (inactive)
COc1c(C)cc(-c2cc3c(c(CCc4ccccc4)n2)[Si](C(C)C)(C(C)C)OC3)cc1C	0.251	-0.442	-0.374 (inactive)	-0.0652	0.236 (inactive)	0.12 (inactive)	-0.867 (inactive)	-0.0683	0.0659	0.367	0.362	0.981	2.56 (inactive)	0.112	1.18 (inactive)	-0.803 (inactive)	-0.428 (inactive)	-1.57 (inactive)	0.663	0.726 (inactive)
O=C(NCC(F)(F)F)[C@@H]1c2ccccc2C(=O)N(C2Cc3ccccc3C2)[C@H]1c1ccc(CO)cc1	-1.25	-2.05	-1.04 (inactive)	-0.034	-1.11 (inactive)	-0.295 (inactive)	-1.15 (inactive)	-1.25	0.106	-0.0578	0.224	-0.875	2.43 (inactive)	0.0588	3.55 (inactive)	-0.483 (inactive)	1.8 (inactive)	-0.683 (inactive)	1.14	0.207 (inactive)
CC1CC/C=C\[C@H]2OC34C=CCN(C(C)C)C(=O)[C@H]3N(C(CO)C(C)C)C(=O)[C@@H]4C2C(=O)O1 (stereo not given in full)	-1.02	-2.12	-1.3 (inactive)	-0.0784	0.114 (inactive)	-0.346 (inactive)	-0.791 (inactive)	-1.28	-0.133	-0.87	-0.22	-0.137	2.16 (inactive)	-0.225	1.3 (inactive)	-0.74 (inactive)	0.604 (inactive)	-0.531 (inactive)	0.0551	1.49 (inactive)
O=c1n(-c2ccccc2)c(=O)n2n1CC(COc1ccccc1)=C1[C@@H](CCc3ccccc3)OB(O)C[C@@H]12	1.52	0.576	-1.2 (inactive)	0.455	-1.84 (inactive)	1.58 (inactive)	-1.67 (inactive)	0.117	0.0756	0.717	-0.0569	1.12	1.63 (inactive)	-0.206	2.27 (inactive)	-0.302 (inactive)	0.622 (inactive)	-1.31 (inactive)	0.642	-0.513 (inactive)
Cc1ccc(S[C@]2(C(=O)NCCN3CCOCC3)CC(=O)N(Cc3cc(C(F)(F)F)cc(C(F)(F)F)c3)[C@@H]2c2ccc(CO)cc2)cc1	-1.1	-1.54	-0.682 (inactive)	0.322	-2.39 (inactive)	-0.464 (inactive)	-1.7 (inactive)	-0.721	-0.0371	-0.847	-0.521	-0.105	2.85 (inactive)	-0.0576	1.69 (inactive)	-0.152 (inactive)	-0.468 (inactive)	-1.39 (inactive)	2.65	0.538 (inactive)
C=CC[C@]1(C(=O)N2CCCCC2)COC(c2ccc(OCCCO)cc2)=N1	-0.45	-1.3	-2.65 (inactive)	0.0945	-4.06 (inactive)	1.08 (inactive)	-1.78 (inactive)	-0.712	-0.128	-0.273	-0.204	0.0166	0.924 (inactive)	0.0391	24.9 (active)	12 (active)	4.37 (inactive)	0.866 (inactive)	0.826	-3.2 (inactive)
C=CCC(OC(C)=O)[C@@H]1[C@@H](N(Cc2cccc3ccccc23)C(=O)c2cccc3ccccc23)c2cc(OCCCO)ccc2N1C(=O)Cc1ccc(OC)cc1 (stereo not given in full)	0.306	0.655	-0.378 (inactive)	-0.0589	-3.55 (inactive)	1.47 (inactive)	-0.876 (inactive)	0.228	-0.179	-0.0507	0.274	0.234	2.86 (inactive)	0.0945	2.59 (inactive)	-0.227 (inactive)	-0.0889 (inactive)	-0.618 (inactive)	1.5	0.295 (inactive)
O=C1O[C@H](c2ccccc2)[C@H](c2ccccc2)N2[C@H]1[C@@H](C(=O)Nc1nc3ccccc3s1)[C@]1(C(=O)Nc3ccc(C#CCCO)cc31)[C@H]2c1ccccc1OCCO	0.287	1.3	-1.14 (inactive)	0.81	-2.88 (inactive)	0.182 (inactive)	-0.428 (inactive)	1.11	0.279	0.795	0.778	0.384	2.34 (inactive)	0.634	2.76 (inactive)	2.95 (inactive)	1.4 (inactive)	1.69 (inactive)	0.503	0.146 (inactive)
CC(C)[C@@H](C(=O)O)n1cc(-c2ccccn2)nn1	0.0234	0.957	-0.495 (inactive)	-0.267	0.715 (inactive)	-0.201 (inactive)	0.159 (inactive)	0.62	0.202	0.417	0.567	0.673	2.01 (inactive)	-0.0559	-0.0828 (inactive)	0.0486 (inactive)	0.322 (inactive)	0.0401 (inactive)	0.0264	-0.847 (inactive)
COC(=O)C1=CC(CCCO)=CC(C2CC2)N(Cc2cc3c(cc2Br)OCO3)C=C1C(=O)OC (stereo not given)	-0.648	1.4	-1.24 (inactive)	0.135	-2.77 (inactive)	0.389 (inactive)	-0.562 (inactive)	1.22	0.143	0.777	1.61	-0.593	1.55 (inactive)	0.248	2.31 (inactive)	-1.2 (inactive)	-0.183 (inactive)	-0.951 (inactive)	0.771	0.0713 (inactive)
CC(C)C[C@@H]1NC(=O)[C@@H]2C[C@H](C(=O)NCCCCCNC(=O)CS)[C@H](c3cccc(OCCO)c3)N2C1=O	1.13	1.23	-2.15 (inactive)	0.257	-1.59 (inactive)	0.147 (inactive)	-1.09 (inactive)	0.811	0.0207	1.31	0.824	2.03	1.8 (inactive)	0.348	3.21 (inactive)	-0.422 (inactive)	-1.74 (inactive)	-1.93 (inactive)	0.955	2.24 (inactive)
C=C1C=C(Br)C2(OCCCO2)[C@H]2OC12 (stereo not given in full)	0.743	-0.903	-0.914 (inactive)	-0.093	0.15 (inactive)	0.199 (inactive)	0.676 (inactive)	0.61	-0.128	0.639	0.495	0.411	0.659 (inactive)	-0.147	-0.14 (inactive)	0.146 (inactive)	-0.334 (inactive)	-0.12 (inactive)	-0.281	0.868 (inactive)
CCCC[C@@H](O)C1=C(C)C[C@H]2C(=O)N(C)C(=O)[C@H]2[C@H]1CO	0.776	1.12	-1.41 (inactive)	-0.0163	-1.36 (inactive)	0.0423 (inactive)	-2.14 (inactive)	-0.242	-0.0736	0.0651	-0.0216	1.18	3.62 (inactive)	-0.239	3.54 (inactive)	-0.526 (inactive)	-0.224 (inactive)	-1.56 (inactive)	0.8	-1.32 (inactive)
CCOC(=O)C[C@H]1[C@H](OC(=O)c2ccc(C(=O)c3ccccc3)cc2)[C@@H](NC(=O)Cc2ccc(OC)cc2)c2cc(OCCCO)ccc2N1C(=O)Cc1ccc(OC)cc1	0.607	0.855	-0.927 (inactive)	0.296	-0.69 (inactive)	2.14 (inactive)	-0.899 (inactive)	0.598	-0.122	0.226	0.413	0.697	1.89 (inactive)	0.357	4.37 (inactive)	-0.625 (inactive)	0.0901 (inactive)	-1.14 (inactive)	1	0.676 (inactive)
